TDP1 cell CPT: DT40-hTDP1 cell growth loss with CPT; Potency, µM (top dose mostly 46.2 µM), without a hit: at the highest dose activity change, negative = growth inhibition, most hits filed as inhibitors; chicken DT40 Tdp1-/-;hTDP1 cells + 20 nM CPT, ATP luminescence, 48 h; 12% of 420,000 active; also: nearly all actives have a fitted effect of over 55% in size
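Cell growth measured by CellTiter-Glo luminescence after a minimum 48 h, 37 C compound exposure with 20 nM CPT in Tdp1-knockout DT40 cells stably expressing hTDP1, seeded 400/well; qHTS titration format.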
PLK1 PBD block: inhibitors of human PLK1 polo-box domain binding; Potency, µM, for the others: max response, negative = inhibition, hits mostly inhibitors; 2.8% of 360,000 active; Plk1 PBD binding of FITC phosphopeptide, fluorescence polarization; also: series mostly up to about 57 µM; nearly all actives have a fitted effect of over 65% in size
TDP1 cell noCPT: qHTS for Inhibitors of human tyrosyl-DNA phosphodiesterase 1 (TDP1): qHTS in cells in absence of CPT; Potency, µM (series often up to 46.2 µM), for inactives: at the top dose activity change, negative = growth inhibition, most hits filed as inhibitors; AID 686978, 2013; DT40 Tdp1-/- hTDP1 cells, no CPT, ATP luminescence, 48 h; 15% of 420,000 active; also: nearly all actives have a fitted effect of over 55% in size
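Seeded 400 DT40-hTDP1 cells/well (vehicle DMSO, no 20 nM CPT); pinned compounds; ≥48 hr at 37 °C; CellTiter-Glo luminescence as viability measure.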
TDP1 block: blocks human tyrosyl-DNA phosphodiesterase 1; Q9NUW8; Potency, µM (titrated, usually from 130 µM), for inactives: at the top dose activity change, negative = inhibition, actives largely listed as inhibitors; recombinant TDP1, AlphaScreen DNA substrate cleavage; AID 485290; 0.28% of 350,000 active; also: nearly all actives have a fitted effect of over 40% in size
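Here, a 5' biotin and 3' phosphotyrosine-FITC DNA oligonucleotide reports Tdp1 activity: intact substrate bridges AlphaScreen beads, while cleavage leaves a 3' phosphate and drops signal. All incubations at room temperature.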
GCN5L2 inh: GCN5L2 (KAT2A) acetyltransferase inhibition; Q92830; GCN5L2 HAT assay, ThioGlo1 CoA-SH fluorescence; Potency, µM (highest dose often 58.9 µM), for inactives: top-dose activity change, negative = inhibition, most hits filed as inhibitors; 0.21% of 390,000 active; AID 504327
Target sequence (Q92830 whole entry, looked up): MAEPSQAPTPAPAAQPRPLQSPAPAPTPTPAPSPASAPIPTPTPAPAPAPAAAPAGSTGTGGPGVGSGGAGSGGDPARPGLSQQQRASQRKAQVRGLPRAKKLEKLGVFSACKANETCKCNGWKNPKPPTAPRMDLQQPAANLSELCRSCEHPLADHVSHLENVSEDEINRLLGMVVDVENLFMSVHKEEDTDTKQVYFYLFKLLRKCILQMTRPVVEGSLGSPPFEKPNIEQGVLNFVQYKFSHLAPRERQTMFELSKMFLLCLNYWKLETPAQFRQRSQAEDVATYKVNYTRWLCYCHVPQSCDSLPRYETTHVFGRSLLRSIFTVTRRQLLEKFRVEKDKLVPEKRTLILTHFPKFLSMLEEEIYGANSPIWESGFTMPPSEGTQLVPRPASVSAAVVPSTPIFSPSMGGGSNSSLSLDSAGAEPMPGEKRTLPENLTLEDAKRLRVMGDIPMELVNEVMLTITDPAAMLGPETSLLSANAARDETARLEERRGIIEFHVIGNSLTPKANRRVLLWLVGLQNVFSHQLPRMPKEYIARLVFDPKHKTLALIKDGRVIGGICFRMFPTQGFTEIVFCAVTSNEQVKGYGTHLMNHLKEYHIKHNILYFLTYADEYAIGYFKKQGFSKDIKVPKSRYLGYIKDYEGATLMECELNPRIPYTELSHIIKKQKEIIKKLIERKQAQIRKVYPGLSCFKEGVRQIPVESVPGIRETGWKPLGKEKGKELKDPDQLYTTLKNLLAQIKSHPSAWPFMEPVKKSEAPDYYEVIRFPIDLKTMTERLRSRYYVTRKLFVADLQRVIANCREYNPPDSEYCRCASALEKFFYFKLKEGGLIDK
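Titration-based screen in which CoA formation is detected via maleimide probe ThioGlo1 (50uM) turning fluorescent on thiol reaction; substrates H3(1-25) 75uM and acetyl-CoA 70uM, GCN5L2 20nM, 20 min incubation at room temperature.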
VDR inhibitor: blocks the human vitamin D receptor; Potency, µM, for the others: max response, negative = inhibition, usual class: inhibitors; VDR-SRC2-3 peptide fluorescence polarization, 2 h; 0.93% of 400,000 active; AID 504847
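Reagent solutions, kept cold and dark, are dispensed first; compounds are then pinned in at 23 nl, plates briefly spun, and incubated 2 h at ambient temperature. Inhibition of VDR–SRC2-3 peptide binding is read by fluorescence polarization.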
* marks the source's active call; other numbers are inactive results; u = inconclusive; x = no result given; ! = not active in a repeat; [ ] = remark or other dose. Compounds with a hit are over-represented: about 18% of the library has one in this group of screens. Calls follow the shape of the dose curve; as a rule, active = well fitted curve in the direction sought with a large enough effect; inconclusive = small, poorly fitted or top-dose-only effect, or another doubt; inactive = no such curve, though single readings can be large; an effect the other way counts as inactive or inconclusive. % is scaled to controls: 0 for no effect and ±100 for the full control effect; potency is read from the fitted curve at half-maximal effect.

SMILES	TDP1 cell CPT	PLK1 PBD block	TDP1 cell noCPT	TDP1 block	GCN5L2 inh	VDR inhibitor
Cc1ccccc1OCC(=O)NCC(=O)OC(c1ccccc1)c1ccccc1	-9%	x	-12%	0%	x	-2%
COc1ccc(NC(=O)c2ccc3c(c2)NC(=O)CS3)cc1S(=O)(=O)Nc1ccc(Br)cc1	u	u	29µM*	-1%	-10%	-26%
Cc1cccc(NC(=S)NNC(=O)COc2ccc(Cl)cc2Cl)c1	7%	-13%	-14%	1%	28%	-21%
CC(=O)OCC1OC(n2c(-c3ccc(Cl)cc3)ccc(C#N)c2=S)C(OC(C)=O)C(OC(C)=O)C1OC(C)=O (centres undefined)	-15%	-18%	-12%	x	x	-14%
CN(CC/C=C1/c2ccccc2CSc2ccccc21)CCCO	u	-3%	u	0%	0%	-1%
C[C@H](CO)N1C[C@H](C)[C@@H](CN(C)C(=O)Nc2ccc(C(F)(F)F)cc2)Oc2c(NC(=O)Nc3ccccc3)cccc2C1=O	u	4%	u	3%	-7%	-5%
Cc1ccc(NC(=S)NCCc2ccccc2)c(C)c1	u	-11%	u	1%	2%	12%
Cc1ccc2nc(/C(C#N)=C\c3ccc(N4CCCCC4)c([N+](=O)[O-])c3)[nH]c2c1	21µM*	-18%	10µM*	7%	x	-5%
CC(C)CNc1cc(NC2CCCCC2)c2c3c(onc13)-c1ccccc1C2=O	u	x	u	14%	0%	u
FC(F)(F)C(F)(F)C(F)(F)C(F)(F)C(F)(F)F	-7%	x	-9%	x	4%	7%
NCCCC[C@H](NC(=O)[C@@H]1CCCN1C(=O)[C@H](CO)NC(=O)[C@H](CC(=O)O)NC(=O)CNC(=O)[C@H](CCCN=C(N)N)NC(=O)CN)C(=O)O	x	x	x	8%	45%	17%
COc1ccc(F)c(CN2CCOc3ccc(CN4CCCCC4CO)cc3C2)c1 (centres undefined)	-1%[9.04 µM]	x	-19%	x	x	x
O=C(NCCCn1ccnc1)C(=O)NCC(c1cccnc1)N1CCN(c2ccccc2)CC1 (centres undefined)	-7%	-16%	-3%	5%	0%	-2%
Cc1ccccc1NC(=O)Cn1cc(C(=O)c2ccco2)c2ccccc21	u	x	u	0%	-9%	1%
CCOc1ccc(-c2nnc(-c3ccccc3)n2-c2ccccc2)cc1	u	2%	10µM*	0%	-2%	-7%
Cc1c(C(=O)OCC(=O)Nc2c(C)n(C)n(-c3ccccc3)c2=O)cccc1[N+](=O)[O-]	u	21µM*	u	7%	0%	8%
c1ccc(N2CCN(c3cccc(-c4cc5ccccc5s4)n3)CC2)nc1	-5%	-5%	3%	x	x	x
COc1ccc(N2CCN(C(=O)CN(c3ccc(OC)cc3)S(=O)(=O)c3ccccc3)CC2)cc1	13µM*	-1%	23µM*	10%	-9%	8%
Cc1nc(SC(C)C(=O)Nc2ccccc2C)cc(-c2ccccc2)n1 (centres undefined)	15µM*	x	21µM*	2%	-4%	22%
N#Cc1c(N)nc2c(c1-c1ccccc1)CCC2	-30%	-6%	-15%	-3%	1%	-9%
COc1cc(NC(=O)c2cc(S(=O)(=O)N3CCCCC3)ccc2N2CCOCC2)cc(OC)c1	21µM*	4%	21µM*	0%	-6%	5%
COc1ccccc1N(O)C1CC(=O)N(c2ccc(F)cc2)C1=O (centres undefined)	u	5.3µM*	u	3%	-13%	u
O=C(c1ccc2c(c1)OCO2)N1CCN(c2ccc(Cl)cc2)CC1	-25%	-2%	u	3%	0%	-3%
COc1ccc(S(=O)(=O)N2CCC(C(=O)NCCc3ccccc3)CC2)cc1	-18%	0%	-10%	x	-4%	-9%
CCc1cc(=O)[nH]c(SCc2nc(-c3ccc(C(F)(F)F)cc3)no2)n1	23µM*	x	16µM*	0%	2%	9%
SMILES	TDP1 cell CPT	PLK1 PBD block	TDP1 cell noCPT	TDP1 block	GCN5L2 inh	VDR inhibitor
O=C(NCC1CCCO1)c1ccc(C(=O)NCC2CCCO2)cc1 (centres undefined)	4%	-8%	-12%	2%	0%	2%
COc1ccc(S(=O)(=O)Nc2c(C)cccc2C)cc1-n1cnnn1	u	3%	-9%	8%	1%	-2%
COc1cc(/C=C/C(=O)c2ccc(O)cc2)ccc1OCC#N	8.2µM*	-11%	10µM*	3%	-9%	u
Cc1ccc(C2=Nc3ccccc3N(CC(=O)NCc3ccc(F)cc3)C(=O)C2)cc1C	15µM*	x	23µM*	7%	-10%	-2%
CCOc1ccccc1-c1cc(C(=O)N/N=C/c2ccc3c(c2)OCO3)c2ccccc2n1	12µM*	4%	9.2µM*	4%	-11%	-9%
Cc1cc(C)c(S(=O)(=O)Nc2cc(-c3cn4ccccc4n3)ccc2C)cc1C	21µM*	x	21µM*	7%	-9%	7%
OC[C@H]1O[C@@H](n2cnc3c(Nc4ccccc4)ncnc32)[C@H](O)[C@@H]1O	6%	-6%	0%	0%	-4%	5%
O=c1ncccn1[C@@H]1O[C@H](CO)C(O)[C@@H]1O (some centres undefined)	x	x	x	3%	2%	8%
COc1ccc(/C=C/C(=O)NCC(=O)N/N=C(/C)c2ccc(Cl)cc2)cc1	-1%	-16%	9%	-2%	-4%	0%
COc1ccc(-n2nc3c(N4CCC(C(=O)NC5CCCCC5)CC4)nnc(C)c3c2C)cc1	13µM*!	-4%	15µM*!	-10%	-5%	-13%
CCC(C)NC(=O)c1c(N)n(/N=C/c2ccccn2)c2nc3ccccc3nc12 (centres undefined)	21µM*	-5%	21µM*	1%	-1%	16%
CC(=O)Oc1ccccc1N(C(C)=O)S(=O)(=O)c1ccc2ccccc2c1	-15%	u	-20%	5%	-4%	-19%
CCCCn1nnnc1C(c1ccccc1)N1CCN(c2ncc(C(F)(F)F)cc2Cl)CC1 (centres undefined)	u	-4%	18µM*	x	x	x
COc1cccc(Cn2c(=O)cnc3cnc(Nc4ccccc4)nc32)c1	u	x	u	x	-12%	-4%
CN(c1ccc(-c2csc(NC(=O)CCCc3nc4ccccc4c(=O)[nH]3)n2)cc1)S(C)(=O)=O	21µM*	7%	8.2µM*	x	x	x
CCc1nc2ccc(C(=O)NCCOc3ccc(OC)cc3)cn2c1N(CC)Cc1ccc(OC)c(OC)c1	21µM*	-8%	21µM*	x	x	x
CCOC(=O)c1sc(=S)n(C)c1NC(=O)c1cccc(Br)c1	21µM*	11µM*	21µM*	2%	-15%	u

Compound activity: PubChem BioAssay, National Center for Advancing Translational Sciences (NCATS)
